# Compounds without any hit were thinned out: in the full panel of roughly 83,000, 20% have a hit.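 Cells were grown in 96-well plates and exposed to the test compound at a single concentration for 48 hours; results are reported as percent growth, with values below 10 considered active.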 Active and inactive are the calls of the source.
# Tested on: K-562 leukemia
# Experiment: NCI-60 one-dose screen, 48 h (100 = growth as untreated, 0 = no growth, -100 = all killed)
# Conditions: 10 µM unless noted
row,SMILES,growth
1,Cc1cc(CSc2ccc(Cl)cc2)ccc1N,99.6% (inactive)
2,CC(=O)C(CO)C(=O)Nc1ccccc1 (centres undefined),102% (inactive)
3,Cc1nc2ccccc2c(=O)n1-c1cccc(OCc2cn(-c3cccc(O)c3)nn2)c1,88.2% (inactive)
4,CCCCCCCCCCN1CC2CCCCC2C1 (centres undefined),24.4% (inactive)
5,CCCCN(CCC)CCCCCCCCCCN1CCCc2ccccc21,17.5% (inactive)
6,C/C=C(/C)C(=O)OC1C=C(CO)C(=O)C(OC(=O)/C(C)=C\C)C1C(C)C (centres undefined),-18.3% (active)
7,O=C1C(Cl)=C(Nc2ccc(Nc3ccccc3)c(NC3=C(Cl)C(=O)c4ccccc4C3=O)c2)C(=O)c2ccccc21,41.4% (inactive)
8,CN1CCN(Cc2ccc(NC(=O)c3cncc(C#Cc4c(N)ncc5ccc(F)cc45)c3)cc2C(F)(F)F)CC1,-33.4% (active)
9,COc1cccc(CNC(=O)c2cccc(C3CC(=O)c4c(cc(OC)c(OC)c4OC)O3)c2)c1 (centres undefined),10.7% (inactive)
10,COC(=O)C1CC(=O)N(C(=O)Nc2ccc(Cl)cc2Cl)C1 (centres undefined),92.8% (inactive)
11,O=C(/C=C\c1ccc(NCc2ccc(C(=O)O)cc2)cc1)CCl,9.08% (active)
12,CC1(C)NC(=S)NC1=O,89% (inactive)
13,Cc1ccc(C(=O)Nc2ccc(CN3CCN(C)CC3)c(C(F)(F)F)c2)cc1C#Cc1cncc2ncccc12,-67.4% (active)
14,COc1ccc(-c2nc(N)n(C(=S)Nc3ccccc3)n2)cc1,95% (inactive)
15,O=C(O)c1ccc(-c2nn(-c3ccc(C(=O)O)cc3)cc2CNc2ccc(Br)cc2)cc1,102% (inactive)
16,CCS(=O)(=O)N[C@@H]1O[C@H](COC(C)=O)C(OC(C)=O)[C@H](OC(C)=O)C1OC(C)=O (some centres undefined),99.4% (inactive)
17,CCC(C)(C)c1ccc(OCCCCCCN2CCN(c3ccc(C)c(Cl)c3)CC2)cc1,78.4% (inactive)
18,Cc1ncc(C(=O)Nc2ccc(CN3CCN(C)CC3)c(C(F)(F)F)c2)cc1C#Cc1c(N)ncc2ccccc12,-73.2% (active)
19,COc1ccc2cnc(N)c(C#Cc3cc(C(=O)Nc4ccc(CN5CCN(C)CC5)c(C(F)(F)F)c4)cnc3C)c2c1,-42.8% (active)
20,COc1ccc(-c2nc(SCC(C)C)nc(Nc3ccc(C(=O)O)cc3)c2C#N)cc1,89% (inactive)

row,SMILES,growth
1,CCCCCCCCCCCCCCCCC(=O)O.CCCCCCCCCCCCCCCCCC(=O)O.CCCCCCCCCCCCCCCCCC(=O)O.CCCCCCCCCCCCCCCCCC(=O)O.CCCCCCCCCCCCCCCCCC(=O)O.CO[CH-]OC12COC1CC(O)C1(C)C(O)C(OC(C)O)C3=C(C)C(OC(=O)C(O)C([NH-])c4ccccc4)CC(O)(C(OC(=O)c4ccccc4)C21)C3(C)C.[Cu+].[Zn].[Zn].[Zn].[Zn].[Zn] (centres undefined),8.31% (active)
2,O=C1c2cc([N+](=O)[O-])ccc2-c2cc(Cl)c(NC(=O)C(F)(F)F)cc21,88.6% (inactive)
3,CCCNC(=O)Oc1ccc(/C(=C(/C)Cc2ccc(OC)cc2)c2ccc(OCCN3CCCCC3)cc2)cc1,50.8% (inactive)
4,CC(=O)CCS(=O)c1ccccc1 (centres undefined),98.9% (inactive)
5,N#CC1=C(N2CCOCC2)NC2c3ccccc3Sc3ccccc3N2C1=N (centres undefined),117% (inactive)
6,CC(C)(C)OC(=O)N1C/C(=C\c2ccccc2)C(=O)/C(=C/c2ccccc2)C1,74.8% (inactive)
7,N#Cc1ccc(NC2c3ccccc3CC2O)cc1 (centres undefined),90.4% (inactive)
8,CC([C@H]1CCC2C3CCC4C[C@@H](N)CC[C@]4(C)C3CC[C@@]21C)N(C)C (some centres undefined),21.2% (inactive)
9,CCN(CC)c1ccc2nc3ccc(N=Nc4ccc(O)cc4)cc3[n+](-c3ccccc3)c2c1,18.2% (inactive)
10,CC(C)CSc1nc(-c2ccc(F)cc2)c(C#N)c(N2CCCCC2)n1,95.8% (inactive)
11,Cc1ccc(C(=O)Nc2ccc(CN3CCN(C)CC3)c(C(F)(F)F)c2)cc1C#Cc1cnc(N)c2ccc(C#N)cc12,-25.5% (active)
12,CCCCCN1CCN(C(CC(=O)c2ccccc2)C(=O)c2ccccc2)CC1 (centres undefined),11.2% (inactive)
13,COc1ccc2cc(C(C)C(=O)Nc3ccc(S(=O)(=O)Nc4cc(C)on4)cc3)ccc2c1 (centres undefined),95% (inactive)
14,CN1CCN(Cc2ccc(NC(=O)c3ccc(C#Cc4c(N)ncc5ccc(F)cc45)cc3)cc2C(F)(F)F)CC1,-44.5% (active)
15,CSC1=Nc2c(c(C)c(-c3ccccc3)n2CCCCl)C2=NC(=O)CN12,19.3% (inactive)
16,Cc1ncc(C(=O)Nc2ccc(CN3CCN(C)CC3)c(C(F)(F)F)c2)cc1C#Cc1cnc(NC2CC2)c2ncccc12,-56.8% (active)
17,Oc1ccc([S+](c2ccc(O)cc2)c2ccc(O)cc2)cc1,94.7% (inactive)
18,Oc1ccc2ccccc2c1/C=N\Nc1ccccn1,16.1% (inactive)
19,CCCNC(=O)Oc1ccc(/C(=C(/CC)Cc2ccccc2)c2ccc(OCCN(CC)CC)cc2)cc1,-31.9% (active)
